PNC assembly inh = High Content Assay for Compounds that inhibit the Assembly of the Perinucleolar Compartment. AID 2417, 2010. 140,000 tested, 3.1% active. PC3M PTB-GFP, PNC prevalence imaging, 16 h; hits give low values. activity change (PNC), negative = inhibition, % at 10 µM;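 active = readout at or below -70, meaning at least 70% loss of cells showing the perinucleolar compartment, a nuclear body marking cancer cells; inconclusive = readout between -30 and a set limit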;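 also: plate controls were DMSO wells for no effect and camptothecin positive control wells for full effect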
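Compounds are pinned in duplicate onto adhered PC3M cells stably expressing GFP-tagged PTB and incubated 16 h at 37 C. Cells are then fixed, nuclei stained with Hoechst, and PNC-positive cells counted.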
TexasRed fluor = Total Fluorescence Counterscreen for Inhibitors of the Interaction of Thyroid Hormone Receptor and Steroid Receptor Coregulator 2; TRb/SRC2 Texas Red total fluorescence interference; Potency, µM (highest dose often 106 µM), without a hit: top-dose fluorescence change, negative = quenching; 280,000 tested, 0.29% active; AID 1479, 2009; active = well fitted curve in either direction with a large enough effect; inconclusive = small, poorly fitted or top-dose-only effect; also: potency is read from the fitted curve at half-maximal effect
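Flags fluorescent or light-absorbing compounds by total fluorescence, S + 2P, at 555 nm excitation and 632 nm emission. Mixture: 20 nM Texas Red SRC2 peptide, 0.6 uM human TRb LBD, 1 uM T3, 5% DMSO; compound exposure 5 h at ambient temperature.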
TRb SRC2 PPI = qHTS for Inhibitors of the Interaction of Thyroid Hormone Receptor and Steroid Receptor Coregulator 2 | TRbeta-SRC2 peptide binding, fluorescence polarization; receptor liganded with 1 µM T3 | Thyroid hormone receptor beta (Homo sapiens), P10828 | Potency, µM (highest dose often 106 µM), without a hit: at the top dose activity change, negative = inhibition, hits mostly inhibitors | 280,000 tested, 0.065% active;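 also: potency is read from the fitted curve at half-maximal effect; plate controls were bound peptide for no effect and peptide without receptor for full effect; nearly all actives have a fitted effect of over 50% in size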
Target sequence (P10828 whole entry, looked up): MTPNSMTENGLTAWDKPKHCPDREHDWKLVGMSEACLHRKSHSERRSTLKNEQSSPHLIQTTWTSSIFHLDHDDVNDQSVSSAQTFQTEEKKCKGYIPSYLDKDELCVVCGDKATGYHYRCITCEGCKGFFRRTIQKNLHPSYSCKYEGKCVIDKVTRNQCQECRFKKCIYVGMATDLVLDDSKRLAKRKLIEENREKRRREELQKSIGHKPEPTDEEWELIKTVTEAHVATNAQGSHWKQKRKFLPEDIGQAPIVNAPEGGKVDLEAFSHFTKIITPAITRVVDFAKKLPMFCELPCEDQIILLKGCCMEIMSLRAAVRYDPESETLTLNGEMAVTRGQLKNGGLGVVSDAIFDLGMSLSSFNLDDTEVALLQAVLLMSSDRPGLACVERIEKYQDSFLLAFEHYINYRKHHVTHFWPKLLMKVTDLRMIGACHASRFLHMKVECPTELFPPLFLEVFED
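Fluorescence polarization of 20 nM Texas Red SRC2 peptide (20-aa NR interaction domain) bound to 0.6 uM human TRb ligand-binding domain, with 1 uM T3, after 5 hr at ambient temperature; inhibition seen as decreased polarization.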
Tau fibril FP = qHTS for Inhibitors of Tau Fibril Formation, Fluorescence Polarization; 280,000 tested, 0.39% active; K18 P301L tau heparin fibrillization, Alexa594 FP, 6 h; Potency, µM (highest dose often 57.7 µM), inactives show at the highest dose activity, negative = inhibition, most hits filed as inhibitors; Microtubule-associated protein tau (Homo sapiens), P10636; AID 1468, 2008; also: potency is read from the fitted curve at half-maximal effect; nearly all actives have a fitted effect of over 55% in size
Target sequence (P10636 561-689 P618L limits assumed): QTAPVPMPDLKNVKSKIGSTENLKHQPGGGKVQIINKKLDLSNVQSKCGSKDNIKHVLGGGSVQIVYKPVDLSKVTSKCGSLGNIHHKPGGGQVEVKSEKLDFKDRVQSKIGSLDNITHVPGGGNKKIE
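Read-out: fluorescence polarization of Alexa 594-labeled tau (0.24 uM), 555 nm excitation, 632 nm emission. Mixtures held 15 uM unlabeled K18 P301L, compound and 20 uM heparin, pH 7 acetate buffer, incubated 6 hr at 37 C.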
Tau fluor cs = Counterscreen qHTS for Inhibitors of Tau Fibril Formation, Fluorescence Polarization. Potency, µM (titrated, usually from 57.7 µM), for inactives: at the top dose activity change, negative = decrease. tau K18 P301L Alexa594 fluorescence, heparin fibrillization. 280,000 tested, 0.93% active; also: potency is read from the fitted curve at half-maximal effect; nearly all actives have a fitted effect of over 55% in size
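Human tau K18 P301L (15 uM unlabeled, 0.24 uM Alexa 594-labeled) in 100 mM sodium acetate pH 7 with 20 uM heparin, 6 hr at 37 C. ThT 30 uM added, 1 hr ambient; Alexa 594 FP and total fluorescence read at 555/632 nm.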
Tau fibril ThT = qHTS for Inhibitors of Tau Fibril Formation, Thioflavin T Binding. Microtubule-associated protein tau (Homo sapiens), P10636. recombinant tau K18 P301L (four-repeat tau fragment), heparin-induced fibrillization, ThT fluorescence. Potency, µM (highest dose often 57.4 µM), without a hit: top-dose activity, negative = inhibition, actives largely listed as inhibitors. 270,000 tested, 2.1% active. AID 1460, 2008; also: potency is read from the fitted curve at half-maximal effect; nearly all actives have a fitted effect of over 55% in size
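Recombinant human tau K18 fragment […] carrying P301L, 15 uM unlabeled plus 0.24 uM Alexa 594-labeled, was fibrillized with 20 uM heparin in 100 mM sodium acetate pH 7 for 6 hr at 37 C; 30 uM ThT fluorescence read after 1 hr.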
* = called active by the depositor; [ ] = remark or other dose. Sampled rows, rich in hits. Any-hit rate of the full collection: about 4.6%. Unless noted, calls follow the shape of the dose curve; as a rule, active = well fitted curve in the direction sought with a large enough effect; inconclusive = small, poorly fitted or top-dose-only effect, or another doubt; inactive = no such curve, though single readings can be large; an effect the other way counts as inactive or inconclusive. Unless noted, % is scaled to controls: 0 for no effect and ±100 for the full control effect.

`CC(=O)c1ccc(N2CCN(C(=O)COc3ccc(F)cc3)CC2)c(F)c1` gave PNC assembly inh -4, TexasRed fluor 1%, TRb SRC2 PPI -1%, Tau fibril FP 6%, Tau fluor cs -1% and Tau fibril ThT -16%.
Screening C=CCN=c1scc(-c2ccc(F)cc2)n1/N=C/c1ccccn1 returned PNC assembly inh inconclusive, TexasRed fluor -2%, TRb SRC2 PPI -17%, Tau fibril FP 0%, Tau fluor cs -22% and Tau fibril ThT inconclusive.
Screening NC(=O)CC(NC(=O)Cc1cccc2ccccc12)c1ccc(N2CCN(c3ccccc3)CC2)c([N+](=O)[O-])c1 (stereo not drawn) returned TexasRed fluor -2%, TRb SRC2 PPI 6%, Tau fibril FP 1%, Tau fluor cs inconclusive and Tau fibril ThT inconclusive.
`CCC(=O)Nc1c(C#N)c2nc3ccccc3nc2n1C1CCCCC1` gave PNC assembly inh inconclusive, TexasRed fluor 0%, TRb SRC2 PPI -4%, Tau fibril FP 7%, Tau fluor cs 2% and Tau fibril ThT -12%.
Screening COc1cc2c(cc1OC)C(c1ccccc1F)OC(=O)C2 (stereo not drawn) returned PNC assembly inh 2, TexasRed fluor inconclusive, TRb SRC2 PPI 3%, Tau fibril FP 11%, Tau fluor cs 0% and Tau fibril ThT -4%.
For Cn1c(SCC(=O)NCc2ccco2)nnc1-c1ccc(S(=O)(=O)N2CCOCC2)cc1 the results were PNC assembly inh -100*, TexasRed fluor 0%, TRb SRC2 PPI -6%, Tau fibril FP 2%, Tau fluor cs -5% and Tau fibril ThT -8%.
`COc1ccc(CN(C)C2c3ccccc3-c3ccccc32)cc1` gave PNC assembly inh -91*, TexasRed fluor -4%, TRb SRC2 PPI -1%, Tau fibril FP -2%, Tau fluor cs -17% and Tau fibril ThT -6%.
For COc1cc(OC)cc(C(=O)N[C@H](C(=O)OCC(=O)Nc2cccc(F)c2)C(C)C)c1 the results were PNC assembly inh 109, TexasRed fluor -1%, TRb SRC2 PPI 7%, Tau fibril FP -5%, Tau fluor cs -24% and Tau fibril ThT -4%.
For CC1(C)CC(N(Cc2cccs2)C(=O)c2ccco2)CCO1 (stereo not drawn) the results were PNC assembly inh inconclusive, TexasRed fluor -4%, TRb SRC2 PPI 4%, Tau fibril FP 3%, Tau fluor cs 8% and Tau fibril ThT -6%.
Cc1ccc(C(=O)c2ccccc2C(=O)OCC(=O)Nc2cccc([N+](=O)[O-])c2)cc1 was read as PNC assembly inh 38, TexasRed fluor 2%, TRb SRC2 PPI 2%, Tau fibril FP inconclusive, Tau fluor cs 16µM*[quencher] and Tau fibril ThT -18%.
CC1(C)C2CCC1(C)C(OC(=O)CSc1nc(N)cc(=O)[nH]1)C2 (stereo not drawn) was read as PNC assembly inh -5, TexasRed fluor -1%, TRb SRC2 PPI 1%, Tau fibril FP -5%, Tau fluor cs -13% and Tau fibril ThT -14%.
`CCN(CC)S(=O)(=O)c1ccc(N/N=C/c2ccccc2OCC(=O)O)c([N+](=O)[O-])c1` gave TexasRed fluor -9%, TRb SRC2 PPI 0%, Tau fibril FP 11%, Tau fluor cs -15% and Tau fibril ThT inconclusive.
`O=c1c2cnn(-c3ccccc3)c2ncn1Cc1cccc(Cl)c1` gave PNC assembly inh -108*, TexasRed fluor -3%, TRb SRC2 PPI 0%, Tau fibril FP -12%, Tau fluor cs -1% and Tau fibril ThT 3%.
Cc1c(C(=O)N/N=C/c2ccc(Cl)cc2)[nH]c2ccc(Cl)cc12 was read as PNC assembly inh -112*, TexasRed fluor inconclusive, TRb SRC2 PPI -4%, Tau fibril FP -13%, Tau fluor cs inconclusive and Tau fibril ThT inconclusive.
Screening COc1ccc(Cl)cc1C(=O)N/N=C/c1ccc(N2CCOCC2)cc1 returned TexasRed fluor -3%, TRb SRC2 PPI -2%, Tau fibril FP 1%, Tau fluor cs -23% and Tau fibril ThT 11µM*.
For N#CC1=C(N)C(C#N)(C#N)[C@H](c2ccncc2)[C@H]2CC3(CC=C12)OCCO3 the results were PNC assembly inh -98*, TexasRed fluor 4%, TRb SRC2 PPI 2%, Tau fibril FP 0%, Tau fluor cs 0% and Tau fibril ThT -12%.
For O=C(NNS(=O)(=O)c1ccc([N+](=O)[O-])cc1)c1cnn(-c2ccccc2)c1-n1cccc1 the results were PNC assembly inh -100*, TexasRed fluor 2%, TRb SRC2 PPI 2%, Tau fibril FP 3%, Tau fluor cs -11% and Tau fibril ThT -9%.
CCn1cc(C(C)NC(=O)COc2ccc(Cl)cc2C)c(C)n1 (stereo not drawn) was read as PNC assembly inh -95*, TexasRed fluor -4%, TRb SRC2 PPI 0%, Tau fibril FP -9%, Tau fluor cs 2% and Tau fibril ThT 6%.
For O=C(C1CCCN(Cc2cccnc2)C1)N1CCCCC1 (stereo not drawn) the results were PNC assembly inh -82*, TexasRed fluor -2%, TRb SRC2 PPI -2%, Tau fibril FP -4%, Tau fluor cs -21% and Tau fibril ThT inconclusive.
`O=C(Nc1ccc([N+](=O)[O-])cc1)Nc1ccc2c(c1)OCCO2` gave TexasRed fluor -4%, TRb SRC2 PPI 0%, Tau fibril FP inconclusive, Tau fluor cs 8.9µM*[quencher] and Tau fibril ThT inconclusive.
Screening Cc1cc(=O)oc2cc(OCC(=O)N3CCOCC3)ccc12 returned PNC assembly inh -100*, TexasRed fluor -8%, TRb SRC2 PPI 2%, Tau fibril FP -15%, Tau fluor cs -11% and Tau fibril ThT inconclusive.
Screening O=C(O)C1Sc2[nH]c(=O)sc2C2c3cc(Br)ccc3OC(=O)C12 (stereo not drawn) returned TexasRed fluor 1%, TRb SRC2 PPI 0%, Tau fibril FP -9% and Tau fluor cs -15%.
For CCCCCC(=O)Nc1nc(C)c(-c2csc(Nc3ccccc3OCC)n2)s1 the results were PNC assembly inh inconclusive, TexasRed fluor 1%, TRb SRC2 PPI 7%, Tau fibril FP 10%, Tau fluor cs inconclusive and Tau fibril ThT inconclusive.
